Records with an inconclusive call do not appear. A number with no mark means an inactive call. Active and inactive are the calls of the source. Unless noted, calls follow the shape of the dose curve; as a rule, active = well fitted curve in the direction sought with a large enough effect; inconclusive = small, poorly fitted or top-dose-only effect, or another doubt; inactive = no such curve, though single readings can be large; an effect the other way counts as inactive or inconclusive.

A short description of experiment [1]: qHTS for Inhibitors of Plasmodium falciparum (DD2) proliferation (AID 504314).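 Also: parasite DNA measured by SYBR Green fluorescence after red cell lysis; plate controls were DMSO vehicle for no effect and artemisinin wells for full effect.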 Summed up:
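Normalization used 0.29 uM artemisinin as full inhibition and DMSO as baseline. Parasitized erythrocytes were exposed to compounds for 72 h (37C, 5% CO2), then lysed with saponin/Triton buffer containing SYBR Green I.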
Background: qHTS replaces the single test concentration by a dilution series.

A short description of experiment [2]: qHTS for Inhibitors of Plasmodium falciparum (GB4) proliferation (AID 504315).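 Also: 0% = DMSO vehicle and -100% = 0.29 µM artemisinin control; nearly all actives have a fitted effect of over 50% in size.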 In short, it runs like this: (§1)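 Parasite growth measured as SYBR Green DNA fluorescence (ex 485, em 535 nm) after overnight lysis following 72 h culture at 37 °C, 0.3% parasitemia, 2.5% hematocrit. Values normalized against DMSO and 0.29 uM artemisinin controls, with plate-stack correction.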

A short description of experiment [3]: qHTS for Inhibitors of Plasmodium falciparum (7G8) proliferation (AID 504316).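 Also: series mostly up to about 6.7 µM; 0% = DMSO vehicle and -100% = 0.29 µM artemisinin full kill; nearly all actives have a fitted effect of over 65% in size.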 Summed up:
as §1

Experiment [4] is described as follows: qHTS for Inhibitors of Plasmodium falciparum (HB3) proliferation (AID 504318).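 Also: 0% = DMSO vehicle and -100% = artemisinin control; nearly all actives have a fitted effect of over 60% in size.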 In short, it runs like this: as §1
A short description of experiment [5]: qHTS for Inhibitors of Plasmodium falciparum (CP250) proliferation (AID 504320).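 Also: plate controls were DMSO vehicle for no effect and 0.29 µM artemisinin control for full effect.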 In short, it runs like this: as §1
Experiment [6] has as its target Atrial natriuretic peptide receptor 1 (Homo sapiens) (UniProt P16066). Nature of the experiment: Natriuretic polypeptide receptor (hNpr1) antagonism - Pilot CMLD screen (AID 1347052; calls by dose curve;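 also: cGMP level read as GloSensor luciferase luminescence after agonist stimulation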; also: potency is read from the fitted curve at half-maximal effect).

Sequence of Atrial natriuretic peptide receptor 1 (Homo sapiens) (P16066 whole entry, looked up): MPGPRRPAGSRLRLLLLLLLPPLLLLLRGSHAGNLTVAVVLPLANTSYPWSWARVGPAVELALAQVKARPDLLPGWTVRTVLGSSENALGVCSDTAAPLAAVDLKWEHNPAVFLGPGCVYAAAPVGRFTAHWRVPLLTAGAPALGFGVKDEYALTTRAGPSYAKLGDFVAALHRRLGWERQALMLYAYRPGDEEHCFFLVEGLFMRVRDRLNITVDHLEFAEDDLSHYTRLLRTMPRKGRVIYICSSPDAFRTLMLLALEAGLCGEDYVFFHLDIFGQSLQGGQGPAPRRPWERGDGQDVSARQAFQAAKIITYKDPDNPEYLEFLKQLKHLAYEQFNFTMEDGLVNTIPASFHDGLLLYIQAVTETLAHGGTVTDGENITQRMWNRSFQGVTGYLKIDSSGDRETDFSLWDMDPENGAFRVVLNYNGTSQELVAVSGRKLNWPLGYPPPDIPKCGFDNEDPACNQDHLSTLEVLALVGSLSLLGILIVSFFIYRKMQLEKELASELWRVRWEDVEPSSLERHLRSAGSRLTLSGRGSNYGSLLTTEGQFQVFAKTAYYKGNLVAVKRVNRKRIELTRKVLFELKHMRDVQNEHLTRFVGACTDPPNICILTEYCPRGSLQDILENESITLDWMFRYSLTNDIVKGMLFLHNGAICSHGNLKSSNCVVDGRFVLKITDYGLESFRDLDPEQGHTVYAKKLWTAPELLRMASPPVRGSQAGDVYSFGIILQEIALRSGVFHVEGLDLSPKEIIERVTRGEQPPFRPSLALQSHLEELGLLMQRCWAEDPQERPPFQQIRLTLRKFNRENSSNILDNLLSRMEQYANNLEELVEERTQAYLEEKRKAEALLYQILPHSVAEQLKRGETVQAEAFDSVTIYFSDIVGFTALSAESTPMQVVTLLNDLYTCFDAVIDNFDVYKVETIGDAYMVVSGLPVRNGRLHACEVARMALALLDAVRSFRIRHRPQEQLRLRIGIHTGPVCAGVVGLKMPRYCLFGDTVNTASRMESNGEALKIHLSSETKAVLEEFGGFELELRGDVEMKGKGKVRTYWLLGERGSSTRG

For `O=C1CCCC=C1C(CCc1ccccc1)OC(=O)c1ccc(Br)cc1` (configuration not stated), the Potency entry in experiment [1], in experiment [2], in experiment [3], in experiment [4], in experiment [5] and in experiment [6] was “inactive” throughout.

Regarding `Cc1cc(C)cc(CO[C@H]2C=C[C@@H](c3ccccc3)O[C@H]2CO)c1`, the Potency result in experiment [1], in experiment [2], in experiment [3], in experiment [4], in experiment [5] and in experiment [6] was “inactive” throughout.

Consider `CCN1C(=S)NC(c2cccc(F)c2)C(C(=O)OC)=C1C` (configuration not stated), for which the Potency entry in experiment [1], in experiment [2], in experiment [3], in experiment [4], in experiment [5] and in experiment [6] was “inactive” each time.

As to `COC(=O)C=C[C@H]1c2ccccc2[C@@H](OC)[C@@H]1C`, the Potency entry in experiment [1], in experiment [2], in experiment [3], in experiment [4], in experiment [5] and in experiment [6] was “inactive” throughout.

With `CC1(OC(=O)C2CCCC2)C(=O)C=C2C=C(C3CC3)OC=C2C1=O` (configuration not stated), the Potency result in experiment [1], in experiment [2], in experiment [3], in experiment [4], in experiment [5] and in experiment [6] was “inactive” throughout.

Consider `Cc1cc2c(nc1C)CCCCN2C[C@H](C)ON=C[C@@H](C)[C@H](OCc1ccccc1)C(C)C`, for which the Potency entry in experiment [1], in experiment [2], in experiment [3], in experiment [4], in experiment [5] and in experiment [6] was “inactive” in each case.

`CCOC(=O)C(C)=NNC(C)=O`: the Potency result in experiment [1], in experiment [2], in experiment [3], in experiment [4], in experiment [5] and in experiment [6] was “inactive” each time.

On to `COC(=O)CCC(=O)OC1(C)C(=O)C=C2C=C3CCCN3C=C2C1=O` (configuration not stated), for which the Potency result in experiment [1], in experiment [2], in experiment [3], in experiment [4], in experiment [5] and in experiment [6] was “inactive” throughout.

With `C=COCCN1C=C(C(=O)OCC)C(c2ccccc2)NC1=O` (configuration not stated), the Potency result in experiment [1], in experiment [2], in experiment [3], in experiment [4], in experiment [5] and in experiment [6] was “inactive” throughout.

Take `CC1(OC(=O)C2CCCC2)C(=O)C=C2C=C(c3ccsc3)N(C3CC3)C=C2C1=O` (configuration not stated): in experiment [1], the activity, negative = inhibition was -0.441% [at 1.12 µM]. The Potency result in experiment [2], in experiment [3], in experiment [4], in experiment [5] and in experiment [6] was “inactive” throughout.

`COC1=C[C@H](C(=O)NCc2ccc(Cl)cc2)C(C)C(c2ccccc2)CC1=O` (some centres not stated): the Potency entry in experiment [1], in experiment [2], in experiment [3], in experiment [4], in experiment [5] and in experiment [6] was “inactive” each time.

As for `C=CCOC(=O)N[C@@H](Cc1ccccc1)C(C(=O)OC)=C(C)NCc1ccccc1`, the Potency entry in experiment [1], in experiment [2], in experiment [3], in experiment [4], in experiment [5] and in experiment [6] was “inactive” throughout.

For the compound `O=C1CCCC1C(O)c1ccc2ccccc2c1` (configuration not stated), the Potency result in experiment [1], in experiment [2], in experiment [3], in experiment [4], in experiment [5] and in experiment [6] was “inactive” each time.

With `C#CCCCON=C1C[C@@H](O)[C@H](O)[C@H]2[C@@H]3C(=O)N(c4ccc(F)cc4F)C(=O)[C@@H]3CC[C@@H]12`, the Potency entry in experiment [1], in experiment [2], in experiment [3], in experiment [4] and in experiment [5] was “inactive” in each case. Also, the Potency in experiment [6] is 422 nM (active).

Take `c1ccc(-c2nc(-c3ccccc3)c(Nc3ccc4ccccc4c3)o2)cc1`: the Potency result in experiment [1], in experiment [2], in experiment [3], in experiment [4], in experiment [5] and in experiment [6] was “inactive” throughout.

Take `C=C(C)C(O)C=Cc1ccc(Br)cc1` (configuration not stated): the Potency entry in experiment [1], in experiment [2], in experiment [3], in experiment [4], in experiment [5] and in experiment [6] was “inactive” throughout.

For the compound `COC(=O)N[C@@H](c1ccco1)[C@]1(C(=O)OC)CCCC1=O`, the Potency entry in experiment [1], in experiment [2], in experiment [3], in experiment [4], in experiment [5] and in experiment [6] was “inactive” each time.

Regarding `COC(=O)C1=C(C)N(Cc2ccco2)C(=O)NC1c1ccco1` (configuration not stated), the Potency entry in experiment [1], in experiment [2], in experiment [3], in experiment [4], in experiment [5] and in experiment [6] was “inactive” in each case.

Take `CCC(=O)OC1(C)C(=O)C=C2C=C(CCCC(=O)OC)OC=C2C1=O` (configuration not stated): the Potency result in experiment [1], in experiment [2], in experiment [3], in experiment [4], in experiment [5] and in experiment [6] was “inactive” throughout.

With `CCCCCCCC#Cc1ccccc1C=NS(=O)c1ccc(C)cc1` (configuration not stated), the Potency result in experiment [1], in experiment [2], in experiment [3], in experiment [4], in experiment [5] and in experiment [6] was “inactive” in each case.

For `CC(C)C(=O)N[C@H]1CCCN1C(=O)C=Cc1ccccc1`, the Potency result in experiment [1], in experiment [2], in experiment [3], in experiment [4], in experiment [5] and in experiment [6] was “inactive” each time.

`COC(=O)C(C(=O)OC)[C@H]1c2ccccc2[C@@H]2C(=C[C@@H](C)[C@H]3C(=O)N(c4ccccc4)C(=O)[C@H]32)N1C(=O)OC`: the Potency result in experiment [1], in experiment [2], in experiment [3], in experiment [4], in experiment [5] and in experiment [6] was “inactive” in each case.

Turning to `O=C1CCC=C1C(O)c1ccc2c(c1)OCO2` (configuration not stated), the Potency result in experiment [1], in experiment [2], in experiment [3], in experiment [4], in experiment [5] and in experiment [6] was “inactive” in each case.

Regarding `COC(=O)CC=C[C@@H](C)[C@H](NC(=O)OCC(Cl)(Cl)Cl)c1ccccc1`, the Potency result in experiment [1], in experiment [2], in experiment [3], in experiment [4], in experiment [5] and in experiment [6] was “inactive” throughout.

Regarding `O=C1C=C(c2ccccc2)CCC1`, the Potency entry in experiment [1], in experiment [2], in experiment [3], in experiment [4], in experiment [5] and in experiment [6] was “inactive” in each case.

For the compound `CCN1C(=O)N[C@@H](c2ccccc2)[C@H](C(=O)OC)[C@H]1C`, the Potency result in experiment [1], in experiment [2], in experiment [3], in experiment [4], in experiment [5] and in experiment [6] was “inactive” each time.

Turning to `COc1ccc(C2=CC3=C(Br)C(=O)C(C)(O)C(=O)C3=CO2)cc1` (configuration not stated), the Potency entry in experiment [1], in experiment [2], in experiment [3], in experiment [4], in experiment [5] and in experiment [6] was “inactive” throughout.

These data come from PubChem BioAssay (NCATS).
